Reference: PubChem BioAssay AID1159580 (chemical genetic matrix, 2015)
Out of some 5,500 compounds screened, about 2,000 (36%) were called active. Another 18% or so got no clear call; they are omitted. No stated cut-off is given here; in the data, active means normalized growth mostly below about 0.91 (no sharp cut-off); inconclusive means no clear call, values can overlap the other calls; inactive means mostly above about 0.92. The list shows a part of the results.

Assay: chemical genetic growth profiling, strain panel (AID 1159580);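 further: tested at 20 µM; growth read once vehicle control cultures reached saturation at 30 °C; 1 = growth at the plate median or of vehicle wells; lower values mean less growth of the strain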
Conditions: growth OD

Measured: normalized growth

COc1ccc2oc3ccccc3c(=O)c2c1
active: S. cerevisiae deletion strains, locus YJL187C, strain SWE1, active compounds read low 0.834 | S. cerevisiae deletion strains, locus YKL085W, strain MDH1 (second series), active compounds read low 0.914 | S. cerevisiae deletion strains, locus YKL085W, strain MDH1, active compounds read low 0.914 | S. cerevisiae deletion strains, locus YKL160W, strain elf1, active compounds read low 0.823 | S. cerevisiae deletion strains, locus YKR001C, strain vps1, active compounds read low 0.526 | S. cerevisiae deletion strains, locus YLL001W, strain dnm1, active compounds read low 0.875 | S. cerevisiae deletion strains, locus YLL026W, active compounds read low 0.879 | S. cerevisiae deletion strains, locus YLR027C, strain aat2, active compounds read low 0.855 | S. cerevisiae deletion strains, locus YLR039C, strain RIC1, active compounds read low 0.486 | S. cerevisiae deletion strains, locus YLR058C, strain SHM2, active compounds read low 0.861 | S. cerevisiae deletion strains, locus YLR102C, strain apc9, active compounds read low 0.907 | S. cerevisiae deletion strains, locus YLR221C, strain rsa3, active compounds read low 0.821 | S. cerevisiae deletion strains, locus YLR258W, strain gsy2, active compounds read low 0.871 | S. cerevisiae deletion strains, locus YLR262C, strain YPT6 (second series), active compounds read low 0.597 | S. cerevisiae deletion strains, locus YLR262C, strain YPT6, active compounds read low 0.577 | S. cerevisiae deletion strains, locus YLR268W, strain sec22, active compounds read low 0.84 | S. cerevisiae deletion strains, locus YLR320W, strain mms22, active compounds read low 0.464 | S. cerevisiae deletion strains, locus YLR330W, strain CHS5, active compounds read low 0.854 | S. cerevisiae deletion strains, locus YLR371W, strain rom2, active compounds read low 0.7 | S. cerevisiae deletion strains, locus YLR384C, strain iki3, active compounds read low 0.912 | S. cerevisiae deletion strains, locus YLR418C, strain cdc73, active compounds read low 0.659 | S. cerevisiae deletion strains, locus YML016C, strain PPZ1, active compounds read low 0.881 | S. cerevisiae deletion strains, locus YML032C, strain rad52, active compounds read low 0.755 | S. cerevisiae deletion strains, locus YML120C, strain ndi1, active compounds read low 0.742 | S. cerevisiae deletion strains, locus YML124C, strain tub3, active compounds read low 0.902 | S. cerevisiae deletion strains, locus YMR058W, strain fet3, active compounds read low 0.86 | S. cerevisiae deletion strains, locus YMR078C, strain ctf18, active compounds read low 0.852 | S. cerevisiae deletion strains, locus YMR125W, strain sto1, active compounds read low 0.713 | S. cerevisiae deletion strains, locus YMR205C, strain PFK2, active compounds read low 0.78 | S. cerevisiae deletion strains, locus YMR223W, strain ubp8, active compounds read low 0.84 | S. cerevisiae deletion strains, locus YMR231W, strain pep5, active compounds read low 0.915 | S. cerevisiae deletion strains, locus YNL071W, strain lat1, active compounds read low 0.421 | S. cerevisiae deletion strains, locus YNL128W, strain TEP1, active compounds read low 0.815 | S. cerevisiae deletion strains, locus YNL233W, strain BNI4, active compounds read low 0.81 | S. cerevisiae deletion strains, locus YNL248C, strain rpa49, active compounds read low 0.397 | S. cerevisiae deletion strains, locus YNL250W, strain rad50, active compounds read low 0.866 | S. cerevisiae deletion strains, locus YNL271C, strain bni1, active compounds read low 0.874 | S. cerevisiae deletion strains, locus YNL298W, strain CLA4, active compounds read low 0.869 | S. cerevisiae deletion strains, locus YNL307C, strain MCK1, active compounds read low 0.569 | S. cerevisiae deletion strains, locus YNR052C, strain pop2, active compounds read low 0.874 | S. cerevisiae deletion strains, locus YOL147C, strain pex11, active compounds read low 0.906 | S. cerevisiae deletion strains, locus YOR001W, strain rrp6, active compounds read low 0.825 | S. cerevisiae deletion strains, locus YOR061W, strain CKA2, active compounds read low 0.886 | S. cerevisiae deletion strains, locus YOR069W, strain VPS5, active compounds read low 0.918 | S. cerevisiae deletion strains, locus YOR070C, strain gyp1, active compounds read low 0.859 | S. cerevisiae deletion strains, locus YOR083W, strain WHI5, active compounds read low 0.789 | S. cerevisiae deletion strains, locus YOR106W, strain vam3, active compounds read low 0.817 | S. cerevisiae deletion strains, locus YOR144C, strain elg1, active compounds read low 0.904 | S. cerevisiae deletion strains, locus YOR184W, strain ser1, active compounds read low 0.771 | S. cerevisiae deletion strains, locus YOR270C, strain vph1, active compounds read low 0.528 | S. cerevisiae deletion strains, locus YOR290C, strain snf2, active compounds read low 0.686 | S. cerevisiae deletion strains, locus YOR316C, strain cot1, active compounds read low 0.903 | S. cerevisiae deletion strains, locus YPL051W, strain arl3, active compounds read low 0.772 | S. cerevisiae deletion strains, locus YPL078C, strain atp4, active compounds read low 0.773 | S. cerevisiae deletion strains, locus YPL106C, strain sse1, active compounds read low 0.78 | S. cerevisiae deletion strains, locus YPL241C, strain CIN2, active compounds read low 0.917 | S. cerevisiae deletion strains, locus YPR119W, strain clb2, active compounds read low 0.907 | S. cerevisiae deletion strains, locus YPR141C, strain kar3, active compounds read low 0.882 | S. cerevisiae deletion strains, locus YPR163C, strain tif3, active compounds read low 0.756 | S. cerevisiae deletion strains, strain wtn01, active compounds read low 0.87 | S. cerevisiae strains, strain wild type, active compounds read low 0.874
inactive: S. cerevisiae deletion strains, locus YJR043C, strain POL32, active compounds read low 0.932 | S. cerevisiae deletion strains, locus YJR075W, strain HOC1, active compounds read low 0.885 | S. cerevisiae deletion strains, locus YKL009W, strain mrt4, active compounds read low 0.886 | S. cerevisiae deletion strains, locus YKL068W, active compounds read low 0.949 | S. cerevisiae deletion strains, locus YKL190W, strain CNB1, active compounds read low 0.922 | S. cerevisiae deletion strains, locus YKR026C, strain gcn3, active compounds read low 0.927 | S. cerevisiae deletion strains, locus YKR091W, strain srl3, active compounds read low 0.945 | S. cerevisiae deletion strains, locus YLL041C, strain sdh2, active compounds read low 0.937 | S. cerevisiae deletion strains, locus YLR342W, strain FKS1 (second series), active compounds read low 0.945 | S. cerevisiae deletion strains, locus YLR342W, strain FKS1, active compounds read low 0.952 | S. cerevisiae deletion strains, locus YLR357W, strain rsc2, active compounds read low 1.09 | S. cerevisiae deletion strains, locus YLR370C, strain arc18, active compounds read low 0.946 | S. cerevisiae deletion strains, locus YMR129W, active compounds read low 0.95 | S. cerevisiae deletion strains, locus YMR307W, strain GAS1, active compounds read low 0.845 | S. cerevisiae deletion strains, locus YNL067W, strain RPL9B, active compounds read low 0.874 | S. cerevisiae deletion strains, locus YNL209W, strain ssb2, active compounds read low 0.934 | S. cerevisiae deletion strains, locus YNL322C, strain KRE1 (second series), active compounds read low 0.992 | S. cerevisiae deletion strains, locus YNR049C, strain mso1, active compounds read low 0.947 | S. cerevisiae deletion strains, locus YOL012C, strain htz1 0.651 | S. cerevisiae deletion strains, locus YOR080W, strain dia2, active compounds read low 0.959 | S. cerevisiae deletion strains, locus YOR136W, strain idh2, active compounds read low 0.922 | S. cerevisiae deletion strains, locus YOR265W, strain rbl2, active compounds read low 0.932 | S. cerevisiae deletion strains, locus YPL240C, strain hsp82, active compounds read low 0.931 | S. cerevisiae deletion strains, locus YPR167C, strain met16, active compounds read low 0.925
